molecular target: SpBzz1-D2; assay: SPOT peptide array binding signal intensity (averaged, normalized) (arbitrary units (background-subtracted, floor 0; scale differs between SH3 domains)); higher = stronger binding of the SH3 domain to the peptide
In short: (§1)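 GST-fused SH3 domains, from four yeast species, were produced in E. coli BL21(DE3) and captured on glutathione Sepharose. Membranes of cellulose carrying synthetic 15-mer peptides, in which cysteines had been replaced by serines, were exposed to each domain at 10 μg/ml overnight at 4°C in TBS-based blocking buffer. After anti-GST antibody, an HRP anti-mouse secondary and luminol, spots were imaged and quantified using Genespotter. Binding signal is normalized and background-subtracted spot intensity, averaged over replicates, in arbitrary units that differ between domains.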

Row | Binder | SPOT peptide array binding signal intensity
1 | NENKKLPPAPTVFGL | 0.25
2 | EREKALPPIPFTTTL | ≤ 0

molecular target: SpCyk3; assay: as above
In short: as §1

Row | Binder | SPOT peptide array binding signal intensity
3 | NENKKLPPAPTVFGL | 2.5
4 | EREKALPPIPFTTTL | 3.5

molecular target: SpHof1; assay: as above
In short: as §1

Row | Binder | SPOT peptide array binding signal intensity
5 | NENKKLPPAPTVFGL | 49.8
6 | EREKALPPIPFTTTL | 1190

molecular target: SpHof1-2; assay: as above
In short: as §1

Row | Binder | SPOT peptide array binding signal intensity
7 | NENKKLPPAPTVFGL | 344
8 | EREKALPPIPFTTTL | 1870

molecular target: SpHof1-3; assay: as above
In short: as §1

Row | Binder | SPOT peptide array binding signal intensity
9 | NENKKLPPAPTVFGL | 166
10 | EREKALPPIPFTTTL | 3060

molecular target: SpHse1; assay: as above
In short: as §1

Row | Binder | SPOT peptide array binding signal intensity
11 | NENKKLPPAPTVFGL | 71.8
12 | EREKALPPIPFTTTL | 29.2

molecular target: SpLsb1; assay: as above
In short: as §1

Row | Binder | SPOT peptide array binding signal intensity
13 | NENKKLPPAPTVFGL | 0.5
14 | EREKALPPIPFTTTL | ≤ 0

molecular target: SpLsb4; assay: as above
In short: as §1

Row | Binder | SPOT peptide array binding signal intensity
15 | NENKKLPPAPTVFGL | ≤ 0
16 | EREKALPPIPFTTTL | 7

molecular target: SpMyo1; assay: as above
In short: as §1

Row | Binder | SPOT peptide array binding signal intensity
17 | NENKKLPPAPTVFGL | ≤ 0
18 | EREKALPPIPFTTTL | 32.5

molecular target: SpNbp2; assay: as above
In short: as §1

Row | Binder | SPOT peptide array binding signal intensity
19 | NENKKLPPAPTVFGL | ≤ 0
20 | EREKALPPIPFTTTL | ≤ 0

molecular target: SpPex13; assay: as above
In short: as §1

Row | Binder | SPOT peptide array binding signal intensity
21 | NENKKLPPAPTVFGL | ≤ 0
22 | EREKALPPIPFTTTL | 1

molecular target: SpRvs167; assay: as above
In short: as §1

Row | Binder | SPOT peptide array binding signal intensity
23 | NENKKLPPAPTVFGL | 0.333
24 | EREKALPPIPFTTTL | 38.7

molecular target: SpSla1-D1-D2; assay: as above
In short: as §1

Row | Binder | SPOT peptide array binding signal intensity
25 | NENKKLPPAPTVFGL | 8
26 | EREKALPPIPFTTTL | 9

molecular target: SpSla1-D3; assay: as above
In short: as §1

Row | Binder | SPOT peptide array binding signal intensity
27 | NENKKLPPAPTVFGL | 1.5
28 | EREKALPPIPFTTTL | 0.5

molecular target: AgAbp1; assay: as above
In short: as §1

Row | Binder | SPOT peptide array binding signal intensity
29 | EREKALPPIPFTTTL | ≤ 0

molecular target: AgBbc1; assay: as above
In short: as §1

Row | Binder | SPOT peptide array binding signal intensity
30 | EREKALPPIPFTTTL | ≤ 0

molecular target: AgBem1-D1; assay: as above
In short: as §1

Row | Binder | SPOT peptide array binding signal intensity
31 | EREKALPPIPFTTTL | 71

molecular target: AgBzz1-D1; assay: as above
In short: as §1

Row | Binder | SPOT peptide array binding signal intensity
32 | EREKALPPIPFTTTL | 13

molecular target: AgBzz1-D2; assay: as above
In short: as §1

Row | Binder | SPOT peptide array binding signal intensity
33 | EREKALPPIPFTTTL | ≤ 0

molecular target: AgCyk3; assay: as above
In short: as §1

Row | Binder | SPOT peptide array binding signal intensity
34 | EREKALPPIPFTTTL | 2

molecular target: AgFus1; assay: as above
In short: as §1

Row | Binder | SPOT peptide array binding signal intensity
35 | EREKALPPIPFTTTL | 5

molecular target: AgHof1; assay: as above
In short: as §1

Row | Binder | SPOT peptide array binding signal intensity
36 | EREKALPPIPFTTTL | 132

molecular target: AgHse1; assay: as above
In short: as §1

Row | Binder | SPOT peptide array binding signal intensity
37 | EREKALPPIPFTTTL | 0.5

molecular target: AgLsb1; assay: as above
In short: as §1

Row | Binder | SPOT peptide array binding signal intensity
38 | EREKALPPIPFTTTL | 18

molecular target: AgLsb4; assay: as above
In short: as §1

Row | Binder | SPOT peptide array binding signal intensity
39 | EREKALPPIPFTTTL | 3.5

molecular target: AgMyo5; assay: as above
In short: as §1

Row | Binder | SPOT peptide array binding signal intensity
40 | EREKALPPIPFTTTL | ≤ 0

molecular target: AgNbp2; assay: as above
In short: as §1

Row | Binder | SPOT peptide array binding signal intensity
41 | EREKALPPIPFTTTL | ≤ 0

molecular target: AgRvs167; assay: as above
In short: as §1

Row | Binder | SPOT peptide array binding signal intensity
42 | EREKALPPIPFTTTL | 0.333

molecular target: AgSho1; assay: as above
In short: as §1

Row | Binder | SPOT peptide array binding signal intensity
43 | EREKALPPIPFTTTL | 5670

molecular target: AgSla1-D1-D2; assay: as above
In short: as §1

Row | Binder | SPOT peptide array binding signal intensity
44 | EREKALPPIPFTTTL | ≤ 0

molecular target: AgSla1-D3; assay: as above
In short: as §1

Row | Binder | SPOT peptide array binding signal intensity
45 | EREKALPPIPFTTTL | ≤ 0

molecular target: CaAbp1-D1; assay: as above
In short: as §1

Row | Binder | SPOT peptide array binding signal intensity
46 | EREKALPPIPFTTTL | ≤ 0

molecular target: CaAbp1-D2; assay: as above
In short: as §1

Row | Binder | SPOT peptide array binding signal intensity
47 | EREKALPPIPFTTTL | ≤ 0

molecular target: CaBbc1; assay: as above
In short: as §1

Row | Binder | SPOT peptide array binding signal intensity
48 | EREKALPPIPFTTTL | ≤ 0

molecular target: CaBem1-D1; assay: as above
In short: as §1

Row | Binder | SPOT peptide array binding signal intensity
49 | EREKALPPIPFTTTL | 1.5

molecular target: CaBzz1-D1; assay: as above
In short: as §1

Row | Binder | SPOT peptide array binding signal intensity
50 | EREKALPPIPFTTTL | ≤ 0

molecular target: CaBzz1-D2; assay: as above
In short: as §1

Row | Binder | SPOT peptide array binding signal intensity
51 | EREKALPPIPFTTTL | 1.53e-05

molecular target: CaCyk3; assay: as above
In short: as §1

Row | Binder | SPOT peptide array binding signal intensity
52 | EREKALPPIPFTTTL | ≤ 0

molecular target: CaFus1; assay: as above
In short: as §1

Row | Binder | SPOT peptide array binding signal intensity
53 | EREKALPPIPFTTTL | 125

molecular target: CaHof1; assay: as above
In short: as §1

Row | Binder | SPOT peptide array binding signal intensity
54 | EREKALPPIPFTTTL | 3

molecular target: CaHse1; assay: as above
In short: as §1

Row | Binder | SPOT peptide array binding signal intensity
55 | EREKALPPIPFTTTL | 30

molecular target: CaLsb1; assay: as above
In short: as §1

Row | Binder | SPOT peptide array binding signal intensity
56 | EREKALPPIPFTTTL | 0.5

molecular target: CaLsb4; assay: as above
In short: as §1

Row | Binder | SPOT peptide array binding signal intensity
57 | EREKALPPIPFTTTL | ≤ 0

molecular target: CaMyo5; assay: as above
In short: as §1

Row | Binder | SPOT peptide array binding signal intensity
58 | EREKALPPIPFTTTL | 0.5

molecular target: CaNbp2; assay: as above
In short: as §1

Row | Binder | SPOT peptide array binding signal intensity
59 | EREKALPPIPFTTTL | ≤ 0

molecular target: CaRvs167; assay: as above
In short: as §1

Row | Binder | SPOT peptide array binding signal intensity
60 | EREKALPPIPFTTTL | 2.67

molecular target: CaRvs167-3; assay: as above
In short: as §1

Row | Binder | SPOT peptide array binding signal intensity
61 | EREKALPPIPFTTTL | 1

molecular target: CaSho1; assay: as above
In short: as §1

Row | Binder | SPOT peptide array binding signal intensity
62 | EREKALPPIPFTTTL | 4810

molecular target: CaSla1-D1-D2; assay: as above
In short: as §1

Row | Binder | SPOT peptide array binding signal intensity
63 | EREKALPPIPFTTTL | ≤ 0

molecular target: CaSla1-D3; assay: as above
In short: as §1

Row | Binder | SPOT peptide array binding signal intensity
64 | EREKALPPIPFTTTL | 0.5

molecular target: ScAbp1; assay: as above
In short: as §1

Row | Binder | SPOT peptide array binding signal intensity
65 | EREKALPPIPFTTTL | ≤ 0

molecular target: ScBbc1; assay: as above
In short: as §1

Row | Binder | SPOT peptide array binding signal intensity
66 | EREKALPPIPFTTTL | 1

molecular target: ScBem1-D1; assay: as above
In short: as §1

Row | Binder | SPOT peptide array binding signal intensity
67 | EREKALPPIPFTTTL | ≤ 0

molecular target: ScBzz1-D1; assay: as above
In short: as §1

Row | Binder | SPOT peptide array binding signal intensity
68 | EREKALPPIPFTTTL | ≤ 0

molecular target: ScBzz1-D2; assay: as above
In short: as §1

Row | Binder | SPOT peptide array binding signal intensity
69 | EREKALPPIPFTTTL | 2

molecular target: ScCyk3; assay: as above
In short: as §1

Row | Binder | SPOT peptide array binding signal intensity
70 | EREKALPPIPFTTTL | 5

molecular target: ScFus1; assay: as above
In short: as §1

Row | Binder | SPOT peptide array binding signal intensity
71 | EREKALPPIPFTTTL | 2

molecular target: ScHof1; assay: as above
In short: as §1

Row | Binder | SPOT peptide array binding signal intensity
72 | EREKALPPIPFTTTL | 66

molecular target: ScHse1; assay: as above
In short: as §1

Row | Binder | SPOT peptide array binding signal intensity
73 | EREKALPPIPFTTTL | ≤ 0

molecular target: ScLsb1; assay: as above
In short: as §1

Row | Binder | SPOT peptide array binding signal intensity
74 | EREKALPPIPFTTTL | ≤ 0

molecular target: ScLsb2; assay: as above
In short: as §1

Row | Binder | SPOT peptide array binding signal intensity
75 | EREKALPPIPFTTTL | ≤ 0

molecular target: ScLsb3; assay: as above
In short: as §1

Row | Binder | SPOT peptide array binding signal intensity
76 | EREKALPPIPFTTTL | ≤ 0

molecular target: ScLsb4; assay: as above
In short: as §1

Row | Binder | SPOT peptide array binding signal intensity
77 | EREKALPPIPFTTTL | 0.5

molecular target: ScMyo3; assay: as above
In short: as §1

Row | Binder | SPOT peptide array binding signal intensity
78 | EREKALPPIPFTTTL | ≤ 0

molecular target: ScMyo5; assay: as above
In short: as §1

Row | Binder | SPOT peptide array binding signal intensity
79 | EREKALPPIPFTTTL | ≤ 0

molecular target: ScNbp2; assay: as above
In short: as §1

Row | Binder | SPOT peptide array binding signal intensity
80 | EREKALPPIPFTTTL | ≤ 0

molecular target: ScPex13; assay: as above
In short: as §1

Row | Binder | SPOT peptide array binding signal intensity
81 | EREKALPPIPFTTTL | 86.8

molecular target: ScRvs167; assay: as above
In short: as §1

Row | Binder | SPOT peptide array binding signal intensity
82 | EREKALPPIPFTTTL | 3.5

molecular target: ScSho1; assay: as above
In short: as §1

Row | Binder | SPOT peptide array binding signal intensity
83 | EREKALPPIPFTTTL | 7050

molecular target: ScSla1-D1-D2; assay: as above
In short: as §1

Row | Binder | SPOT peptide array binding signal intensity
84 | EREKALPPIPFTTTL | ≤ 0

molecular target: ScSla1-D3; assay: as above
In short: as §1

Row | Binder | SPOT peptide array binding signal intensity
85 | EREKALPPIPFTTTL | ≤ 0

molecular target: SpAbp1-D1; assay: as above
In short: as §1

Row | Binder | SPOT peptide array binding signal intensity
86 | EREKALPPIPFTTTL | ≤ 0

molecular target: SpBbc1; assay: as above
In short: as §1

Row | Binder | SPOT peptide array binding signal intensity
87 | EREKALPPIPFTTTL | ≤ 0

molecular target: SpBzz1-D1; assay: as above
In short: as §1

Row | Binder | SPOT peptide array binding signal intensity
88 | EREKALPPIPFTTTL | 61

Reference: the supplement of paper PMC4466140
